Measured values as given in PubChem BioAssay (NCI).
Compounds without any hit were thinned out: in the full panel of roughly 83,000, 20% have a hit.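 Note: values are percent growth. 100 is the growth of untreated cells, values between 100 and 0 indicate rising inhibition; between -100 and 0 indicates cell death.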 Activity calls are given as the source filed them. The calls were made as follows: active = growth percent below 10; inactive = the rest.

How the values were obtained:
Assay in all cases: NCI-60 one-dose screen, 48 h (100 = growth as untreated, 0 = no growth, -100 = all killed)
[1] = system: HCT-15 colon; conditions: 10 µM unless noted
[2] = system: HT29 colon; conditions: 10 µM unless noted
[3] = system: SNB-75 CNS; conditions: 10 µM unless noted
[4] = system: SNB-19 CNS; conditions: 10 µM unless noted
[5] = system: U251 CNS; conditions: 10 µM unless noted
[6] = system: PC-3 prostate; conditions: 10 µM unless noted
[7] = system: SK-MEL-5 melanoma; conditions: 10 µM unless noted
[8] = system: LOX IMVI melanoma; conditions: 10 µM unless noted
[9] = system: SK-MEL-28 melanoma; conditions: 10 µM unless noted
[10] = system: SK-MEL-2 melanoma; conditions: 10 µM unless noted
[11] = system: EKVX NSCLC; conditions: 10 µM unless noted
[12] = system: SN12C renal; conditions: 10 µM unless noted
[13] = system: UO-31 renal; conditions: 10 µM unless noted
[14] = system: TK-10 renal; conditions: 10 µM unless noted
[15] = system: ACHN renal; conditions: 10 µM unless noted
[16] = system: CAKI-1 renal; conditions: 10 µM unless noted
[17] = system: A498 renal; conditions: 10 µM
[18] = system: HL-60(TB) leukemia; conditions: 10 µM unless noted
[19] = system: CCRF-CEM leukemia; conditions: 10 µM unless noted
[20] = system: UACC-62 melanoma; conditions: 10 µM unless noted

Measured: growth

CC[C@H](C)[C@H](NC(=O)C12CC(NC(C)=O)(C1)C2)C(=O)N(C)[C@H](C[C@@H](OC(C)=O)c1nc(C(=O)N[C@@H](Cc2ccccc2)C[C@H](C)C(=O)OC)cs1)C(C)C
inactive: [1] 29.3% | [3] 44.8% | [4] 50.9% | [5] 11.6% | [6] 15.4% | [8] 16.5% | [9] 61% | [10] 48.8% | [11] 38.3% | [12] 30.9% | [13] 59% | [14] 50.4% | [15] 43.8% | [16] 63.5% | [19] 12.2%
active: [2] 5.65% | [7] -6.58% | [17] -14.8% | [18] -10.1%

CC(=O)O[C@H]1CC[C@@]2(C)C(=CC[C@H]3[C@@H]4C[C@@H](N5CC5)[C@H](C(C)=O)[C@@]4(C)CC[C@@H]32)C1
inactive: [1] 91.6% | [2] 85.9% | [3] 79.2% | [4] 100% | [5] 91.5% | [6] 77.9% | [7] 85.2% | [20] 92.8% | [9] 102% | [10] 103% | [12] 88.9% | [13] 104% | [14] 105% | [15] 83.1% | [16] 89.3% | [17] 98.7% | [18] 92.4% | [19] 78%

O=C1C2C(C(=O)[N]1[Hg][c]1cccs1)C1(Cl)C(Cl)=C(Cl)C2(Cl)C1(Cl)Cl (stereo not given)
inactive: [3] 59.5% | [4] 51.5% | [6] 33.4% | [7] 24% | [10] 54.6% | [11] 34.5% | [14] 49.9% | [17] 124%
active: [1] -76.8% | [2] 8.75% | [5] -67.6% | [8] -90.7% | [9] -76.9% | [12] -46.9% | [13] -29.8% | [15] -35.7% | [16] 1.56% | [18] -12.1% | [19] -14.1%

CC[C@H](C)[C@H](NC(=O)NC(C)(C)C)C(=O)N(C)[C@H](C[C@@H](OC(C)=O)c1nc(C(=O)N[C@@H](Cc2ccccc2)C[C@H](C)C(=O)OC)cs1)C(C)C
inactive: [3] 34.1% | [4] 47.6% | [5] 11.5% | [6] 11.3% | [8] 16% | [9] 53.2% | [10] 47.3% | [11] 29.4% | [12] 12.1% | [13] 45.4% | [14] 49.5% | [15] 22.7% | [16] 22.2% | [19] 10.7%
active: [1] 9.49% | [2] 5.85% | [7] -44.4% | [17] -10% | [18] -14.6%

COc1ccc2c(c1)c(-c1nc(-c3c[nH]c4ncccc34)cs1)cn2CCN1CCOCC1
inactive: [1] 31.4% | [2] 45.8% | [3] 49.7% | [4] 67% | [5] 45.6% | [6] 34.1% | [7] 25.4% | [8] 45.4% | [9] 68.4% | [10] 61.3% | [11] 37.1% | [12] 43.6% | [13] 15.4% | [14] 42.3% | [15] 36.5% | [17] 71.7% | [18] 61% | [19] 41.6%

CC(C)OC(=O)[C@H](C)NP(=O)(Oc1ccccc1)C1CCCN(O)C1=O (stereo not given in full)
inactive: [1] 93.1% | [2] 91.7% | [3] 108% | [4] 98.8% | [5] 105% | [6] 94.5% | [7] 99.2% | [9] 52.2% | [10] 94.1% | [11] 93.4% | [12] 99.2% | [13] 86.2% | [14] 99.5% | [15] 79.4% | [16] 104% | [18] 94.1% | [19] 91.3%

COc1ccc2c(c1)c(-c1nc(-c3cn(C)c4ncccc34)cs1)cn2CCCCN1CCCCC1
inactive: [3] 63.9% | [11] 55.4% | [17] 71.8%
active: [1] -80.9% | [2] -72.6% | [4] -1.68% | [5] -85.6% | [6] -66.3% | [7] -80.4% | [9] -69% | [10] -31.5% | [12] -79.7% | [13] -89.4% | [14] -26.8% | [15] -95.2% | [18] -64.9% | [19] -50.5%

Fc1c[c-]c(-c2ccccn2)c(F)c1.[CH3-].[Pt+2].c1ccc([PH+](c2ccccc2)c2ccccn2)cc1
inactive: [4] 26% | [6] 15.4%
active: [1] -36.7% | [2] -13% | [3] -5.13% | [5] 6.42% | [7] -75.3% | [8] -95.3% | [9] -21.9% | [10] -34.1% | [11] 4.9% | [12] 3.34% | [13] -71.9% | [14] -1.18% | [16] -56.2% | [17] -21% | [18] -6.41% | [19] 9.35%

Cc1c(NS(=O)(=O)c2ccccc2)ccc([N+](=O)[O-])c1Cl
inactive: [1] 64.9% | [2] 76.4% | [3] 75.4% | [4] 61.7% | [5] 63.5% | [6] 56.2% | [7] 25.8% | [9] 70.5% | [10] 65.1% | [11] 65.3% | [12] 58.6% | [13] 45.1% | [14] 77% | [15] 69.7% | [16] 47.8% | [17] 59.3% | [19] 64.3%

Clc1cc(N2CC2)nc(N2CC2)n1
inactive: [1] 72.5% | [2] 79.8% | [3] 70.6% | [4] 65.9% | [5] 67.9% | [6] 65.2% | [7] 73.9% | [8] 51.7% | [9] 92.1% | [10] 91% | [11] 107% | [12] 48.5% | [13] 74.7% | [14] 104% | [15] 22.2% | [17] 104% | [19] 54.8%
active: [16] 5.82%

Cn1cc(-c2csc(-c3cn(CCCCN4CCCCC4)c4ccc(F)cc34)n2)c2cccnc21
active: [2] -73.5% | [7] -100% | [9] -78.2% | [18] -0.887% | [19] -60.5%
inactive: [1] 76% | [3] 68.8% | [4] 87.1% | [5] 80.7% | [6] 68.4% | [8] 75.9% | [10] 97.4% | [11] 89% | [12] 75.7% | [13] 20.6% | [14] 106% | [15] 54.6% | [17] 81.5%

Cc1ccc(S(=O)(=O)C(Cl)(Cl)Cl)cc1
inactive: [1] 100% | [2] 89% | [3] 81.5% | [4] 102% | [5] 88.7% | [6] 67.4% | [7] 99.9% | [8] 98.3% | [9] 107% | [10] 97.5% | [11] 101% | [12] 98.7% | [13] 97.3% | [14] 89.5% | [15] 105% | [16] 87.9% | [17] 103% | [18] 91.1% | [19] 82.7%

Fc1ccc2c(c1)c(-c1nc(-c3c[nH]c4ncccc34)cs1)cn2CCN1CCOCC1
inactive: [1] 27.2% | [2] 47.7% | [3] 32.9% | [4] 63.7% | [5] 51.7% | [6] 23.3% | [7] 32.2% | [8] 56.7% | [9] 75.8% | [10] 67.4% | [11] 32.8% | [12] 65.8% | [13] 25.5% | [14] 64.1% | [15] 48.3% | [17] 74.1% | [19] 35.2%

CC[C@H](C)[C@H](NC(=O)[C@H]1CCCCN1C)C(=O)N(C)[C@H](CCc1nc(C(=O)N[C@@H](Cc2ccccc2)C[C@H](C)C(=O)OC)cs1)C(C)C
active: [2] -3.3% | [7] -22.1% | [17] -2.22% | [18] -21.2%
inactive: [1] 12.3% | [3] 56.3% | [4] 35.2% | [5] 10.2% | [6] 24.3% | [8] 24% | [9] 65.6% | [10] 32.7% | [11] 47.3% | [12] 28.9% | [13] 43.5% | [14] 54.3% | [15] 29.3% | [19] 12.8%

Cn1cc(-c2csc(-c3cn(CCN4CCOCC4)c4ccc(F)cc34)n2)c2cccnc21
inactive: [1] 19.6% | [2] 40.1% | [3] 51.1% | [4] 49.2% | [5] 36.9% | [8] 27.9% | [9] 40.5% | [10] 15.8% | [11] 37.5% | [12] 61.4% | [13] 11% | [14] 55.7% | [15] 17.7% | [17] 68.1% | [19] 12.4%
active: [6] 1.07% | [7] -28.8%

COc1ccc2c(c1)c(-c1nc(-c3c[nH]c4ncccc34)cs1)cn2CCCCN1CCCCC1
inactive: [11] 49.4% | [17] 58.2%
active: [1] -76.7% | [2] -72.4% | [3] -75.4% | [4] -71.1% | [5] -75.3% | [6] -79% | [7] -81.3% | [8] -83.1% | [9] -85.1% | [10] -53.2% | [12] -75.2% | [13] -87.6% | [14] -16.6% | [15] -92.2% | [18] -69.8% | [19] -38.7%

O=C(CN1CCN(C(=O)c2ccco2)CC1)Nc1ccc(Cl)cc1C(=O)c1ccccc1Cl
inactive: [1] 81.9% | [2] 89.4% | [3] 67.8% | [4] 99.2% | [5] 91.3% | [6] 73.9% | [7] 51.1% | [8] 79.9% | [9] 110% | [10] 46.6% | [11] 94.3% | [12] 105% | [13] 35.3% | [14] 132% | [15] 81.3% | [16] 91.7% | [17] 83.8% | [19] 163%
